Measurements as given in PubChem BioAssay (Tox21).
“And” between values parts separate entries of the source, which are not always exact repeats. Equal entries are not always repeated. Results filed as inconclusive are left out. Some structures have more than one record in an assay (separate samples or runs), and their calls can disagree. The source made the active and inactive calls. The call rests on the fitted dose curve; in most records, active means well fitted cell-killing curve with a large enough effect in the repeat runs; inconclusive means weak or mixed curves, or effect the other way; inactive means no such curve, though single readings can be large or run the other way.

Assay: qHTS assay to identify small molecule antagonists of the retinoid-related orphan receptor gamma (ROR-gamma) signaling pathway - cell viability counter screen (AID 1159520); further: nearly all actives have a fitted effect of over 50% in size
Conditions: Tet-on RORgamma CHO cells viability, ATP luminescence, 16 h; series mostly up to 92.4 µM; activity, negative = cytotoxicity: at the top concentration
Description: U.S. Tox21 Program National Center for Advancing Translational Sciences [NCATS] NIH Chemical Genomics Center [NCGC] U.S. Environmental Protection Agency [EPA] National Institutes of Environmental Health Sciences [NIEHS] National Toxicology Program [NTP] U.S. Food and Drug Administration [FDA] Tox21 Assay Overview: Nuclear steroid hormone receptors are involved in many biological processes including inflammatory responses, cell proliferation, and apoptosis. Environmental factors or compounds disrupting these nuclear receptor pathways and gene expression may promote susceptibility to immunotoxicants and autoimmune diseases. One important group of these expression factors are the retinoid-related orphan receptors. To assess compounds that may interfere with the retinoid-related orphan receptor gamma (ROR-gamma) transcription factor, a cell-based luciferase assay was used. The CHO cell-based assay utilizes a TET-inducible ROR expression factor and ROR response element-LUC reporter gene. Reporter gene activity was induced using Doxycycline Hyclate and measured after 16 hr incubation. Tet-on ROR gamma CHO cells were used to screen against the Tox21 10K compound library for cytotoxicity by measuring the viability of the cells based on the quantitation of the ATP.
Tox21 Assay Protocol Summary: Tet-on ROR gamma CHO cells were dispensed at 1,000 cells in 4 uL of culture medium per well into white wall/solid bottom 1536-well plates using a Multidrop Combi (Thermo Scientific, Waltham, MA) dispenser. Following incubation at 37 C and 5% CO2 for 4 hr, 23 nL of compounds dissolved in DMSO, positive controls or DMSO only were transferred by a Pintool station (Kalypsys, San Diego, CA) and after 2 hr incubation at 37 C, one ul of 1 uM (final concentration) of Doxycycline Hyclate was added to all the wells by using a Flying Reagent Dispenser (FRD) (Aurora Discovery, San Diego, CA). After 16 hr incubation at 37 C and 5% CO2, 5 uL of CellTiter-Glo reagent (Promega Corporation, Madison, WI) was added to each assay plate using FRD. After 30 min incubation at room temperature, luminescence was quantified on a ViewLux plate reader (Perkin Elmer, Waltham, MA).
On the % scale 0 is the no-effect control and ±100 the full control effect; potency means the concentration at half of the fitted maximal effect.

Row | SMILES | Potency | activity, negative = cytotoxicity
1 | CCCCOCCOC(=O)c1ccccc1C(=O)OCCOCCCC | inactive | –
2 | NCCCCCC(=O)O | – | 8.11% [at 42.5 µM] (inactive)
3 | CCN(CC)c1ccc2c(C)cc(=O)oc2c1 | inactive | –
4 | Nc1nc2ccccc2[nH]1 | inactive | –
5 | CC(C)(C)c1ccccc1 | – | 0.556% (inactive)
6 | Nc1ccc(O)cc1 | 63.5 µM (active) and inactive | –
7 | NC(N)=NC(=O)Cc1c(Cl)cccc1Cl | – | 1.76% [at 42.5 µM] (inactive)
8 | O=c1n(CC2CO2)c(=O)n(CC2CO2)c(=O)n1CC1CO1 (stereo not given) | inactive | –
9 | CCCCCCC(O)CCCCCCCCCCC(=O)O (stereo not given) | inactive | –
10 | CCCCN(CCO)CCCC | – | -5.41% (inactive)
11 | C/C=C/c1ccc(OCC)c(O)c1 | inactive | –
12 | NC(Cc1ccc(Cl)cc1)C(=O)O (stereo not given) | – | 3.35% [at 0.349 µM] (inactive)
13 | CCCCCCCCCCCCCCCCCl | – | 5.98% [at 19 µM] (inactive)
14 | CCCCCCCCCCCC[N+](C)(C)C | inactive | –
15 | COC(=O)[C@H]1[C@H]2C[C@@H]3c4[nH]c5cc(OC)ccc5c4CCN3C[C@H]2C[C@@H](OC(=O)c2cc(OC)c(OC)c(OC)c2)[C@@H]1OC | – | -10.8% [at 42.5 µM] (inactive)
16 | CCCCC(CC)COC(=O)CC(C(=O)OCC(CC)CCCC)S(=O)(=O)O (stereo not given) | inactive | –
17 | CCC[C@H](N[C@@H](C)C(=O)N1[C@H](C(=O)O)C[C@@H]2CCCC[C@@H]21)C(=O)OCC | inactive | –
18 | CCC(C)(Oc1ccc(C2(c3ccc(OC(C)(CC)C(=O)O)cc3)CCCCC2)cc1)C(=O)O (stereo not given) | – | 0.978% [at 42.5 µM] (inactive)
19 | OCC(CO)N[C@H]1C[C@](O)(CO)[C@@H](O)[C@H](O)[C@H]1O | – | 4.72% [at 42.5 µM] (inactive)
20 | O=Cc1ccc(Cl)cc1 | – | 0.518% (inactive)

Row | SMILES | Potency | activity, negative = cytotoxicity
21 | CCCNC(C)C(=O)Nc1ccccc1C (stereo not given) | – | 1.26% [at 42.5 µM] (inactive)
22 | O=C(O)c1cn(-c2ccc(F)cc2)c2cc(N3CCNCC3)c(F)cc2c1=O | inactive | –
23 | CCN(CC)C(=S)SSC(=S)N(CC)CC | 24.3 µM (active) and 176 nM (active) | –
24 | O=C(O)c1cccc(C(=O)O)c1 | inactive | –
25 | CC(C)(C)c1cc(C(C)(C)C)c(O)c(C(C)(C)C)c1 | inactive | –
26 | CC(=O)OCC1=C(C(=O)O)N2C(=O)[C@@H](NC(=O)Cc3cccs3)[C@H]2SC1 | – | 3.54% [at 42.5 µM] (inactive)
27 | CC(C)(C)c1ccc(O)c(C(C)(C)C)c1 | 54.3 µM (active) | –
28 | O=C(OCc1ccccc1)c1ccc(O)cc1 | inactive | –
29 | CC(=O)O[C@]1(C(C)=O)CC[C@H]2[C@@H]3C[C@H](C)C4=CC(=O)CC[C@]4(C)[C@H]3CC[C@@]21C | inactive | –
30 | CCOC(=O)C(C)C(C)=O (stereo not given) | – | 4.98% (inactive)
31 | C#CC(C)(CC)OC(=O)c1ccccc1C(=O)O (stereo not given) | – | 5.09% [at 42.5 µM] (inactive)
32 | C=CS(=O)(=O)O | – | 1.18% (inactive)
33 | c1ccc2cc3c(ccc4ccccc43)cc2c1 | inactive | –
34 | c1cnc2cc3c(cc2n1)C1CNCC3C1 | – | 0.0248% [at 42.5 µM] (inactive)
35 | O=Nc1ccc(Nc2ccccc2)cc1 | 19.4 µM (active) and 15.4 µM (active) | –
36 | O=C1OC2(c3ccc(O)cc3Oc3cc(O)ccc32)c2ccccc21 | inactive | –
37 | CC(N)=O | – | 0.269% [at 240 µM] (inactive)
38 | CCN1CCCC1CNC(=O)c1cc(S(=O)(=O)CC)c(N)cc1OC (stereo not given) | – | -0.533% [at 42.5 µM] (inactive)
39 | CCc1ccc(C(c2ccc(CC)cc2)C(Cl)Cl)cc1 | inactive | –
40 | Nc1ccc2cc3ccccc3cc2c1 | inactive | –
